# Bioassay records as filed in PubChem.
# Shown are actives, neighbours in structure and some others; about 14% of the full set was active somewhere.
# Pf growth 96h – inhibits malaria parasite growth, 96 h | 320,000 tested, 6.9% active | Potency, µM (top dose mostly 28.7 µM), for inactives: top-dose activity change, negative = inhibition, actives largely listed as inhibitors | AID 504834 | P. falciparum luciferase reporter growth, 96 h; note: potency is the fitted concentration of half-maximal effect
#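 Compounds incubated with erythrocytes infected by luciferase-expressing P. falciparum (2% hematocrit, 0.05% parasitemia final) for 96 hours, 37 C in 5% CO2. Growth inhibition scored as decreased luciferase luminescence.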
# HCMV inh – inhibitors of human cytomegalovirus; 410,000 tested, 4.5% active; HFF cells, HCMV-luciferase reporter, 72 h; active compounds read low; activity change, negative = inhibition, % at 57.5 µM; in the data active = activity change below about -60%; inconclusive = no clear call, values can overlap the other calls; inactive = above about -39%
#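 Two-dose cell screen: HFF monolayers treated with compounds and infected with luciferase-expressing HCMV at 1 PFU/cell, 72 h at 37C, then lysed for luciferase measurement.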
# FBPA Giardia inh – inhibitors of Giardia lamblia fructose-1,6-bisphosphate aldolase | 290,000 tested, 0.71% active | Potency, µM (doses to about 59.6 µM), inactives show at the top dose activity, negative = inhibition, actives largely listed as inhibitors | A8B2U2 | purified Giardia FBPA; note: potency is the fitted concentration of half-maximal effect; nearly all actives have a fitted effect of over 55% in size
# Target sequence (A8B2U2 whole entry, looked up): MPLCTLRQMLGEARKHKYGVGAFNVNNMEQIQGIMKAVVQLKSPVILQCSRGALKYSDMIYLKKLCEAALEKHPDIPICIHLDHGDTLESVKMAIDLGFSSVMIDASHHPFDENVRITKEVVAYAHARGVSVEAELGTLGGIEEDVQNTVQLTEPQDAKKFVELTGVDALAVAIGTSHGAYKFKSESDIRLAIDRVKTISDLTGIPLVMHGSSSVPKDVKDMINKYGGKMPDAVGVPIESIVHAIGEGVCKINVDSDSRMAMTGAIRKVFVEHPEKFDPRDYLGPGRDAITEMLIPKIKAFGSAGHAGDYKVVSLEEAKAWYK
#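 40 nM FBPA preincubated 10 min at RT with compound (up to 57.5 uM final), then substrate plus GAPDH/TPI/NAD/arsenate coupling and diaphorase/resazurin added. Fluorescence read after 20 min at RT, 525/598 nm.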
# Pf growth 48h – inhibits P. falciparum growth in the first generation, 48 h; AID 504832; P. falciparum luciferase growth in erythrocytes, 48 h; 310,000 tested, 5.9% active; Potency, µM (titrated, usually from 28.7 µM), for inactives: at the top dose activity change, negative = inhibition, actives largely listed as inhibitors; note: potency is the fitted concentration of half-maximal effect
#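 Luciferase-expressing parasites in RBCs, 2% Hct / 0.1% parasitemia final; RPMI 1640 + 0.5% Albumax; 37 C, 5% CO2, one generation; luminescence read-out, lower signal = inhibition.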
# Sm TGR block – inhibitors of Schistosoma mansoni thioredoxin glutathione reductase; Q962Y6; purified TGR, DTNB reduction, TNB absorbance 405 nm; Potency, µM (highest dose often 114 µM), without a hit: at the highest dose activity change, negative = inhibition, most hits filed as inhibitors; 360,000 tested, 3% active; AID 485364; note: potency is the fitted concentration of half-maximal effect; nearly all actives have a fitted effect of over 60% in size
#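 First, TGR (20 nM dispensed) and NADPH were mixed with compound. Second, a 15 min room-temperature incubation followed. Third, further NADPH and then DTNB were added to start the reaction. Finally, TNB absorbance was monitored kinetically.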
# Numbers without * were called inactive; ? = inconclusive; / = no result shown. Unless noted, calls come from the whole dose curve; as a rule, active = well fitted curve in the direction sought with a large enough effect; inconclusive = small, poorly fitted or top-dose-only effect, or another doubt; inactive = no such curve, though single readings can be large; an effect the other way counts as inactive or inconclusive. % is set by controls: 0 for no effect and ±100 for the full control effect.
SMILES,Pf growth 96h,HCMV inh,FBPA Giardia inh,Pf growth 48h,Sm TGR block
Cc1cc2c3c(cccc3n1)C(=O)c1ccccc1-2,/,/,0%,/,/
Cn1c(=O)n(C)c2cc(NS(=O)(=O)c3ccc(C(C)(C)C)cc3)ccc21,-2%,-32,2%,?,6%
Cc1c(CCOC(=O)c2ccc(Cl)cc2Cl)sc[n+]1CC(=O)c1ccccc1,/,12,/,/,/
COc1ccccc1C(=O)COC(=O)c1cc(S(=O)(=O)N2CCCCC2)ccc1N1CCOCC1,?,36,/,9.3µM*,-12%
Cc1ccc(Cn2c(=O)n(-c3ccccc3)c(=O)c3ccc(C(=O)NCc4ccco4)cc32)cc1,98%,-61*,1%,?,2%
Cc1ccc(CNC(=O)c2cc(NS(=O)(=O)c3ccc(C)cc3)ccn2)cc1,/,-7,/,/,-25%
Cc1cc(C)nc(N2CCC(C(=O)NCc3cccs3)CC2)n1,/,-93*,3%,9%,0%
COc1ccc(/C=C/C(O)=C2/C(=O)N(C)C3(C)CC2c2ccccc2O3)cc1 (stereo not drawn),0%,-85*,-10%,13µM*,5%
CCc1ccc(NCCC(=O)c2ccc(Br)cc2)cc1,58%,29,1%,36%,13µM*
CSc1nc(-c2ccc(C)cc2)nc(C(Cl)Cl)n1,67%,/,6%,6%,6%
COc1ccc(Nc2cc(C)c3cc(NC(=O)c4cc(OC)cc(OC)c4)ccc3n2)cc1,/,-77*,/,/,1%
CC(=O)OCC(=O)[C@@]1(O)CC[C@H]2[C@@H]3CCC4=CC(=O)C=C[C@]4(C)[C@H]3C(=O)C[C@@]21C,-24%,12,0%,0%,7%
Cc1ccc(NC(=O)COC(=O)c2ccccc2-c2nc3ccccc3s2)c(C)c1,-11%,-68*,-5%,-9%,-4%
Cc1nc(Nc2cnc(/C=C/c3cc(C(=O)Nc4cccc(C(F)(F)F)c4)ccc3C)cn2)cc(N2CCNCC2)n1,?,/,5%,0.74µM*,1%
S=C1SCN(Cc2ccccc2)CN1Cc1ccco1,/,-16,/,/,/
COc1ccc(C)cc1NC(=O)C1CCCN1C(=O)OCc1ccccc1 (stereo not drawn),?,-18,2%,10µM*,2%
COc1ccc([C@@H]2[C@@H]3C(=O)N(C(C)(C)C)C(=O)[C@@H]3[C@]3(Cc4ccccc4)C(=O)N(c4ccccc4)C(=O)N23)cc1,?,-24,/,?,-1%
C#CCNC(=O)C1CCN(c2ccc(S(=O)(=O)N3CCOCC3)cc2Cl)CC1,?,?,0%,?,?
COc1ccc(S(=O)(=O)Oc2ccccc2C(N)=O)cc1,-5%,0,/,20%,4%
O=C(CSc1nnc(SCC(=O)c2ccco2)s1)c1ccco1,0%,-1,-10%,-1%,40µM*
COc1ccc(CN(C)c2ncnc3sccc23)c(OC)c1OC,?,?,1%,13µM*,-19%
Cc1ccc(-n2nc3c(=O)n(C(C)C(=O)NCCC4=CCCCC4)nc(C)c3c2C)cc1 (stereo not drawn),9.3µM*,-61*,18%,?,-4%
CCCCN(CC)C(=O)CSc1c2c(nc3ccc(Cl)cc13)CCCC2,/,-38,/,/,-11%
O=C(O)CCCCCN=Cc1c(O)c2ccccc2oc1=O,60%,-15,2%,3%,7%
COc1ccccc1NC(=O)Cn1nc(C(F)(F)F)c2c1CCCC2,2.1µM*,?,-2%,14%,-20%
SMILES,Pf growth 96h,HCMV inh,FBPA Giardia inh,Pf growth 48h,Sm TGR block
Cc1cc(NC(=O)CSc2ccc3nnc(-c4cccs4)n3n2)no1,2.3µM*,-11,?,/,1%
CC(C)(C)N1C(=O)[C@H]2[C@@H](c3ccc(Br)cc3)N3C(=O)N(c4cccc(Cl)c4)C(=O)[C@@]3(Cc3ccccc3)[C@H]2C1=O,4.7µM*,-25,/,3.3µM*,0%
CCCC(=O)Nc1ccc(-c2nc3ncccc3o2)cc1C,/,60,/,/,-3%
CSc1ccccc1OCc1cc(C(=O)N(Cc2nccn2C)C(C)C)no1,7%,49,/,1%,-1%
COc1cc(OC)cc(C(=O)NCC2CCCN(C(=O)c3csc(C(C)C)n3)C2)c1 (stereo not drawn),6%,-18,/,6%,0%
C[C@@H]1CN([C@@H](C)CO)C(=O)CCCn2cc(nn2)CO[C@H]1CN(C)S(=O)(=O)c1cccc(C#N)c1,/,12,/,/,/
O=C(Nc1cccc(C(F)(F)F)c1)c1cccc(C(=O)Nc2cccc(C(F)(F)F)c2)c1,/,-32,/,/,-1%
